Experimental data published in PubChem BioAssay (NCI).
About 79,000 compounds went through this panel and 15% of them were active in at least one assay; those are over-represented in the sample as a whole. Values without a mark were called inactive. No stated cut-off is given here; in the data, active means growth inhibition above about 70%; inactive means the rest. Where a SMILES comes first, the peptide text is derived from it. The star is where a group is joined. Boc = CC(C)(C)OC(=O)*; OBn = c1ccc(CO*)cc1

Assay: NCI Yeast Anticancer Drug Screen. Data for the rad50 strain (AID 155);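 further: 0% = growth of vehicle-only cultures of the same strain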
Conditions: S. cerevisiae rad50 strain growth inhibition; at 50.0 µM; stronger effect = higher value
Summary of the method: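 Compounds were tested on a yeast strain with an engineered DNA damage repair alteration; the reported value is growth inhibition normalised to vehicle treatment.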

Row | Structure (SMILES) | growth inhibition
1 | CCCCCCCCCCCCSSC(=S)OC(C)C | 46.7%
2 | CN1CCCN(C)CCCN(C)CCCN(C)CCC1 | -19.8%
3 | CC(C)CC(NC(=O)OC(C)(C)C)C(=O)NC(CC(=O)OCc1ccccc1)C(=O)OCc1ccccc1 (stereo not drawn) (Boc-Leu-Asp(OBn)-OBn; configuration not given here) | 26.3%
4 | CCOc1ccc(OCC)c(NC(=O)OC(C)C)c1 | -6.35%
5 | O=Cc1ccc(N2OC(c3ccc([N+](=O)[O-])cc3)C(c3ccc([N+](=O)[O-])cc3)C2c2ccc([N+](=O)[O-])cc2)cc1 (stereo not given) | 13.2%
6 | CC(=O)OC(C)(C)c1ccc2c(c1)C(=O)C[C@@H]1[C@](C)(C#N)CCC[C@]21C | 46.6%
7 | O=c1c(-c2ccccc2)c(O)on1/C=C1/C=CC=N1 | -8.6%
8 | CCOC(=O)NCC(=O)NCC(=O)NCC(N)=O | -14.2%
9 | NCCN(CCN)/[N+]([O-])=N/O | 18.6%
10 | O=S(=O)(Nc1cccc(C(F)(F)F)c1)c1ccc(F)cc1 | 6.95%
11 | CC(O)(CNS(=O)(=O)c1ccccc1)c1ccccc1 (stereo not given) | 14.2%
12 | COC(=O)C1C2C=CC(C2)C1C(=O)OC (stereo not given) | -20.5%
13 | O=C1OC(=O)C(c2ccccc2)=C1c1ccccc1 | 10.6%
14 | c1ccc2c(c1)NC1C3(CCC4CCCCC241)SCCS3 (stereo not given) | 9.45%
15 | Cc1cc(C)c(NC(=O)c2c(Cl)c(Cl)c(Cl)c(Cl)c2C(=O)O)c(C)c1 | -4.9%
